{"source": "PubChem BioAssay", "note": "Unmarked numbers belong to inactive results. Active and inactive are the calls of the source.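 Rule for the calls: active = normalized viability below 100% at a tested concentration; inactive = the rest.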"}
{"assay": "ovarian cancer cell viability with rucaparib, profiling panel, oncology-focused library, rucaparib conditional (AID 1508598)", "settings": "patient-derived ovarian cancer cells, CellTiter-Glo viability, 144 h; at 0.00488 µM; OCI-C5x cells; without rucaparib; active compounds read low"}
{"smiles": "O=c1[nH]c(=O)n([C@@H]2C[C@H](O)[C@@H](CO)O2)cc1F", "viability": "121%"}
{"smiles": "COc1cccc2c1C(=O)c1c(O)c3c(c(O)c1C2=O)C[C@@](O)(C(C)=O)C[C@H]3O[C@H]1C[C@H](N)[C@H](O)[C@H](C)O1", "viability": "152%"}
{"smiles": "C[C@]12CC[C@H]3c4ccc(O)cc4CC[C@H]3[C@@H]1CC[C@H]2O", "viability": "124%"}
{"smiles": "CC1=C(/C=C/C(C)=C\\C=C\\C(C)=C/C(=O)O)C(C)(C)CCC1", "viability": "109%"}
{"smiles": "CC(C)CC(CC(=O)NO)C(=O)N[C@@H](Cc1ccc2ccccc2c1)C(=O)N[C@@H](C)C(=O)NCCN", "note": "(stereo partly specified)", "viability": "118%"}
{"smiles": "COc1cccc2c1C(=O)c1c(O)c3c(c(O)c1C2=O)C[C@@](O)(C(=O)CO)C[C@H]3O[C@H]1C[C@H](N)[C@@H](O)[C@H](C)O1", "viability": "95.4% (active)"}
{"smiles": "COc1ccc(C2=N[C@H](c3ccc(Cl)cc3)[C@@H](c3ccc(Cl)cc3)N2C(=O)N2CCNC(=O)C2)c(OC(C)C)c1", "viability": "112%"}
{"smiles": "CO[C@H]1C[C@H]2CC[C@@H](C)[C@@](O)(O2)C(=O)C(=O)N2CCCC[C@H]2C(=O)O[C@H]([C@H](C)C[C@@H]2CC[C@H](OC(=O)C(C)(CO)CO)[C@H](OC)C2)CC(=O)[C@H](C)/C=C(\\C)[C@@H](O)[C@@H](OC)C(=O)[C@H](C)C[C@H](C)/C=C/C=C/C=C/1C", "viability": "91.6% (active)"}
{"smiles": "O=C(O)c1cc(I)ccc1NC(=O)[C@H](Cc1ccccc1)NCc1ccccc1", "viability": "118%"}
{"smiles": "Nc1ncn([C@@H]2O[C@H](CO)[C@@H](O)[C@@H]2O)c(=O)n1", "viability": "122%"}
{"smiles": "CO[C@H]1C[C@@H]2CC[C@@H](C)[C@@](O)(O2)C(=O)C(=O)N2CCCC[C@H]2C(=O)O[C@H]([C@H](C)C[C@@H]2CC[C@@H](O)[C@H](OC)C2)CC(=O)[C@H](C)/C=C(\\C)[C@@H](O)[C@H](OC)C(=O)[C@H](C)C[C@H](C)/C=C/C=C/C=C/1C", "viability": "95.5% (active)"}
{"smiles": "CC(=O)OCC(=O)[C@]1(O)[C@H](C)C[C@H]2[C@@H]3CCC4=CC(=O)C=C[C@]4(C)[C@]3(F)[C@H](O)C[C@@]21C", "viability": "122%"}
{"smiles": "CC[C@]1(O)C[C@@H]2CN(CCc3c([nH]c4ccccc34)[C@@](C(=O)OC)(c3cc4c(cc3OC)N(C=O)[C@H]3[C@@](O)(C(=O)OC)[C@H](OC(C)=O)[C@]5(CC)C=CCN6CC[C@@]43[C@@H]65)C2)C1", "viability": "41.5% (active)"}
{"smiles": "C[C@@]12CC[C@H]3c4ccc(O)cc4C[C@@H](CCCCCCCCCS(=O)CCCC(F)(F)C(F)(F)F)[C@H]3[C@@H]1CC[C@@H]2O", "note": "(stereo partly specified)", "viability": "110%"}
{"smiles": "CC(=O)O[C@@]1(C(C)=O)CC[C@H]2[C@@H]3C[C@H](C)C4=CC(=O)CC[C@]4(C)[C@@H]3CC[C@@]21C", "viability": "119%"}
{"smiles": "CC(=O)O[C@]12CO[C@@H]1C[C@H](O)[C@]1(C)C(=O)[C@H](O)C3=C(C)[C@H](OC(=O)[C@H](O)[C@@H](NC(=O)OC(C)(C)C)c4ccccc4)C[C@](O)([C@H](OC(=O)c4ccccc4)C21)C3(C)C", "note": "(stereo partly specified)", "viability": "32.6% (active)"}
{"smiles": "CCC1=CC2CN(C1)Cc1c([nH]c3ccccc13)[C@@](C(=O)OC)(c1cc3c(cc1OC)N(C)[C@H]1[C@@](O)(C(=O)OC)[C@H](OC(C)=O)[C@]4(CC)C=CCN5CC[C@@]31[C@H]54)C2", "note": "(stereo partly specified)", "viability": "43.8% (active)"}
{"smiles": "CC(=O)O[C@H]1C(=O)[C@@]2(C)C([C@H](OC(=O)c3ccccc3)[C@]3(O)C[C@H](OC(=O)[C@H](O)[C@@H](NC(=O)c4ccccc4)c4ccccc4)C(C)=C1C3(C)C)[C@]1(OC(C)=O)CO[C@@H]1C[C@H]2O", "note": "(stereo partly specified)", "viability": "71.2% (active)"}
{"assay": "ovarian cancer cell viability with rucaparib, profiling panel, oncology-focused library, rucaparib conditional (AID 1508598)", "settings": "patient-derived ovarian cancer cells, CellTiter-Glo viability, 144 h; at 0.00488 µM; OCI-P5x cells; with rucaparib 20 µM; active compounds read low; 100% = cells with rucaparib alone"}
{"smiles": "O=c1[nH]c(=O)n([C@@H]2C[C@H](O)[C@@H](CO)O2)cc1F", "viability": "105%"}
{"smiles": "COc1cccc2c1C(=O)c1c(O)c3c(c(O)c1C2=O)C[C@@](O)(C(C)=O)C[C@H]3O[C@H]1C[C@H](N)[C@H](O)[C@H](C)O1", "viability": "99.2% (active)"}
{"smiles": "C[C@]12CC[C@H]3c4ccc(O)cc4CC[C@H]3[C@@H]1CC[C@H]2O", "viability": "104%"}
{"smiles": "CC1=C(/C=C/C(C)=C\\C=C\\C(C)=C/C(=O)O)C(C)(C)CCC1", "viability": "81.7% (active)"}
{"smiles": "CC(C)CC(CC(=O)NO)C(=O)N[C@@H](Cc1ccc2ccccc2c1)C(=O)N[C@@H](C)C(=O)NCCN", "note": "(stereo partly specified)", "viability": "92% (active)"}
{"smiles": "COc1cccc2c1C(=O)c1c(O)c3c(c(O)c1C2=O)C[C@@](O)(C(=O)CO)C[C@H]3O[C@H]1C[C@H](N)[C@@H](O)[C@H](C)O1", "viability": "106%"}
{"smiles": "COc1ccc(C2=N[C@H](c3ccc(Cl)cc3)[C@@H](c3ccc(Cl)cc3)N2C(=O)N2CCNC(=O)C2)c(OC(C)C)c1", "viability": "95.4% (active)"}
{"smiles": "CO[C@H]1C[C@H]2CC[C@@H](C)[C@@](O)(O2)C(=O)C(=O)N2CCCC[C@H]2C(=O)O[C@H]([C@H](C)C[C@@H]2CC[C@H](OC(=O)C(C)(CO)CO)[C@H](OC)C2)CC(=O)[C@H](C)/C=C(\\C)[C@@H](O)[C@@H](OC)C(=O)[C@H](C)C[C@H](C)/C=C/C=C/C=C/1C", "viability": "71.8% (active)"}
{"smiles": "O=C(O)c1cc(I)ccc1NC(=O)[C@H](Cc1ccccc1)NCc1ccccc1", "viability": "98.6% (active)"}
{"smiles": "Nc1ncn([C@@H]2O[C@H](CO)[C@@H](O)[C@@H]2O)c(=O)n1", "viability": "102%"}
{"smiles": "CO[C@H]1C[C@@H]2CC[C@@H](C)[C@@](O)(O2)C(=O)C(=O)N2CCCC[C@H]2C(=O)O[C@H]([C@H](C)C[C@@H]2CC[C@@H](O)[C@H](OC)C2)CC(=O)[C@H](C)/C=C(\\C)[C@@H](O)[C@H](OC)C(=O)[C@H](C)C[C@H](C)/C=C/C=C/C=C/1C", "viability": "83.5% (active)"}
{"smiles": "CC(=O)OCC(=O)[C@]1(O)[C@H](C)C[C@H]2[C@@H]3CCC4=CC(=O)C=C[C@]4(C)[C@]3(F)[C@H](O)C[C@@]21C", "viability": "110%"}
{"smiles": "CC[C@]1(O)C[C@@H]2CN(CCc3c([nH]c4ccccc34)[C@@](C(=O)OC)(c3cc4c(cc3OC)N(C=O)[C@H]3[C@@](O)(C(=O)OC)[C@H](OC(C)=O)[C@]5(CC)C=CCN6CC[C@@]43[C@@H]65)C2)C1", "viability": "51% (active)"}
{"smiles": "C[C@@]12CC[C@H]3c4ccc(O)cc4C[C@@H](CCCCCCCCCS(=O)CCCC(F)(F)C(F)(F)F)[C@H]3[C@@H]1CC[C@@H]2O", "note": "(stereo partly specified)", "viability": "116%"}
{"smiles": "CC(=O)O[C@@]1(C(C)=O)CC[C@H]2[C@@H]3C[C@H](C)C4=CC(=O)CC[C@]4(C)[C@@H]3CC[C@@]21C", "viability": "103%"}
{"smiles": "CC(=O)O[C@]12CO[C@@H]1C[C@H](O)[C@]1(C)C(=O)[C@H](O)C3=C(C)[C@H](OC(=O)[C@H](O)[C@@H](NC(=O)OC(C)(C)C)c4ccccc4)C[C@](O)([C@H](OC(=O)c4ccccc4)C21)C3(C)C", "note": "(stereo partly specified)", "viability": "70.1% (active)"}
{"smiles": "CCC1=CC2CN(C1)Cc1c([nH]c3ccccc13)[C@@](C(=O)OC)(c1cc3c(cc1OC)N(C)[C@H]1[C@@](O)(C(=O)OC)[C@H](OC(C)=O)[C@]4(CC)C=CCN5CC[C@@]31[C@H]54)C2", "note": "(stereo partly specified)", "viability": "52.9% (active)"}
{"smiles": "CC(=O)O[C@H]1C(=O)[C@@]2(C)C([C@H](OC(=O)c3ccccc3)[C@]3(O)C[C@H](OC(=O)[C@H](O)[C@@H](NC(=O)c4ccccc4)c4ccccc4)C(C)=C1C3(C)C)[C@]1(OC(C)=O)CO[C@@H]1C[C@H]2O", "note": "(stereo partly specified)", "viability": "97.9% (active)"}
